Assay results taken from PubChem BioAssay.
A number with no mark means an inactive call. Activity calls are given as the source filed them. Cut-off read from the data, not from the text of the source, unless noted: active = inhibition above about 44%; inactive = the rest.

Experiments:
[1] = StAR promoter reporter inhibitors, counter-screen for LRH-1 inverse agonist project, cell-based, luminescence, high throughput (AID 651611; in the data active = inhibition above about 28%); settings: StAR promoter luciferase reporter counterscreen, at 3.6 µM, stronger effect = higher value
[2] = target: Nuclear receptor subfamily 5 group A member 2 (Homo sapiens) (UniProt O00482); test: LRH-1 (NR5A2) inverse agonists, retest, confirmation, cell-based, luminescence (AID 651613; in the data active = inhibition above about 42%;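 note: HEK293T cells co-transfected with LRH-1 and StAR promoter luciferase reporter; 0% = vehicle wells and 100% = parental cells lacking receptor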); settings: cell-based LRH-1 luciferase reporter, inverse agonism; at 3.6 µM; stronger effect = higher value
Chain of Nuclear receptor subfamily 5 group A member 2 (Homo sapiens) (O00482 whole entry, looked up): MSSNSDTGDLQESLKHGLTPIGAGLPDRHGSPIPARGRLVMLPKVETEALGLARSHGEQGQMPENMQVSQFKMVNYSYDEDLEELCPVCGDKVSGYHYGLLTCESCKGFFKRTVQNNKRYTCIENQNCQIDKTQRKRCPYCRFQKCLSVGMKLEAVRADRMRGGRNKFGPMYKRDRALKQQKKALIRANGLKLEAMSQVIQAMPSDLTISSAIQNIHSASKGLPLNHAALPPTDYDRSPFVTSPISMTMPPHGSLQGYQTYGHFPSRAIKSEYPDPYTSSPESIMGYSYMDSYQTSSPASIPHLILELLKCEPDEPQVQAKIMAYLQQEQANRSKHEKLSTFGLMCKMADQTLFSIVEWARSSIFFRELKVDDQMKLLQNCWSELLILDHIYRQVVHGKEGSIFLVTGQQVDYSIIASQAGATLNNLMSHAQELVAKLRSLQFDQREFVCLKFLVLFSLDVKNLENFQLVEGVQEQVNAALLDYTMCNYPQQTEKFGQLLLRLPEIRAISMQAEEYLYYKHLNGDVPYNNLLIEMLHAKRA

[3] = target: Steroidogenic factor 1 (Homo sapiens) (UniProt Q13285); test: SF1 (NR5A1) inverse agonists, counter-screen for LRH-1 inverse agonist project, cell-based, luminescence, high throughput (AID 651614); settings: cell-based SF1 luciferase reporter, at 3.6 µM, stronger effect = higher value;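 note: cells cotransfected with StAR promoter reporter and SF1 expression vector; 0% = vehicle on cells with receptor and 100% = vehicle on cells lacking receptor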
Chain of Steroidogenic factor 1 (Homo sapiens) (Q13285 whole entry, looked up, the tested form may be a part): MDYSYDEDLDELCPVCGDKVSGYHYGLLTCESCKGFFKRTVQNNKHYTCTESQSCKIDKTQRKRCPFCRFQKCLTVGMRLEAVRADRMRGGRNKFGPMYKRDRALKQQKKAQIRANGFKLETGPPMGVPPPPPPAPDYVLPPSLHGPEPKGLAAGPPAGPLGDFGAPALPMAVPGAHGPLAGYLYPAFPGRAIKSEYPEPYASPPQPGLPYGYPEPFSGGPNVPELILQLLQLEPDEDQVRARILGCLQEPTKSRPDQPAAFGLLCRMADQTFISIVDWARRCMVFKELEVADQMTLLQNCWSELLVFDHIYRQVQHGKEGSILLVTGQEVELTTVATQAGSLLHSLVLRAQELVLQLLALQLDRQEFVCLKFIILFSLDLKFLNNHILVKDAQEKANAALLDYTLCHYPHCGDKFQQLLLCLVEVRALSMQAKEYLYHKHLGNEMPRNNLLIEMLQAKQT

[4] = VP16 transactivation reporter inhibitors, counter-screen for LRH-1 inverse agonist project, cell-based, luminescence, high throughput (AID 651615; in the data active = inhibition above about 33%); settings: Gal4-VP16 luciferase reporter cells, at 3.6 µM, stronger effect = higher value
[5] = system: transactivating tegument protein VP16 (Human herpesvirus 1); test: VP16 transactivation reporter inhibitors, counter-screen for SRC2 inhibitor project, cell-based, luminescence, single concentration (AID 652007; in the data active = inhibition above about 36%); settings: cell-based VP16 transactivation luciferase reporter, at 8.9 µM, stronger effect = higher value
[6] = target: Nuclear receptor coactivator 2 (Homo sapiens) (UniProt Q15596); test: SRC2 coactivator transcriptional activity inhibitors, confirmation, cell-based, luminescence, HEK293, triplicate (AID 652008;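 active = mean inhibition above 46.5%, the solvent-only control mean plus 3 SD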;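 note: 0% = DMSO-treated cells and 100% = Gossypol at 36 µM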); settings: HEK293 GAL4-SRC2 luciferase reporter, at 8.9 µM, stronger effect = higher value
Chain of Nuclear receptor coactivator 2 (Homo sapiens) (Q15596 whole entry, looked up, the tested form may be a part): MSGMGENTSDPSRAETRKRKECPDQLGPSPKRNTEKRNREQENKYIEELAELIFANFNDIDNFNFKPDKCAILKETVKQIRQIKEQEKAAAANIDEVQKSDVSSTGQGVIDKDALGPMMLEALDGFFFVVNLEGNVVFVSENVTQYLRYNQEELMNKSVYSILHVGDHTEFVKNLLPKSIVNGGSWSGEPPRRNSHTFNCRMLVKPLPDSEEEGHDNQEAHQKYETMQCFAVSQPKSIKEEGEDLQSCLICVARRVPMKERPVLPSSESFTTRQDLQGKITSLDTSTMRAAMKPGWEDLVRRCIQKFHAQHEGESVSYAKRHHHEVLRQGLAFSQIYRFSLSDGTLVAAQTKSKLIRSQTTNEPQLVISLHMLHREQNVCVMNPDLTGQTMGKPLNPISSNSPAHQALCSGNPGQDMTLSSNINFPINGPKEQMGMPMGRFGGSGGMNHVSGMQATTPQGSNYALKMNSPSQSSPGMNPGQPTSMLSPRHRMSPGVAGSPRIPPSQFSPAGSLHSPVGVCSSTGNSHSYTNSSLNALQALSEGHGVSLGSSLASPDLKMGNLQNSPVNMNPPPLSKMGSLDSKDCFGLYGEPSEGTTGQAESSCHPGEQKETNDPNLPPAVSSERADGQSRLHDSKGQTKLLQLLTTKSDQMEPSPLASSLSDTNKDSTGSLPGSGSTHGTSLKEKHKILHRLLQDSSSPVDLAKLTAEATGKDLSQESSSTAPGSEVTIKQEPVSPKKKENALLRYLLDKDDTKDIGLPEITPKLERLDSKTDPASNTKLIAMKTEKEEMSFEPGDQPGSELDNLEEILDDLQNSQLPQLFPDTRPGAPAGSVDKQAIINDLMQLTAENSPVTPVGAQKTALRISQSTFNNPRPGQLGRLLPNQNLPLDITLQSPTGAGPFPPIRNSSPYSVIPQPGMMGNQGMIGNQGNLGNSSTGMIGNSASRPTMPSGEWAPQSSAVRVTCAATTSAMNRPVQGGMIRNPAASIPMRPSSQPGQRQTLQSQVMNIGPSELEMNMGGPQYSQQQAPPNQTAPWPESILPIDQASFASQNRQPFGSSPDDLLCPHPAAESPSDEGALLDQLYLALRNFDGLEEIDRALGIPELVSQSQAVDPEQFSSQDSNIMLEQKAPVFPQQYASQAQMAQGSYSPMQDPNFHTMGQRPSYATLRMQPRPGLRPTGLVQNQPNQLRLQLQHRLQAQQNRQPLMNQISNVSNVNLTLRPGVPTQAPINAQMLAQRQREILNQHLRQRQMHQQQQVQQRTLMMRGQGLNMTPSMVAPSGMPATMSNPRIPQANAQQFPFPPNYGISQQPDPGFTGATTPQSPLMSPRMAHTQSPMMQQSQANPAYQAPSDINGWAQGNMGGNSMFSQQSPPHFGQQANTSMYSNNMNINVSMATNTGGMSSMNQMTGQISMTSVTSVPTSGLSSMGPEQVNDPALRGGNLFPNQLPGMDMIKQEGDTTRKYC

| SMILES | inhibition [1] | inhibition [2] | inhibition [3] | inhibition [4] | inhibition [5] | inhibition [6] |
| --- | --- | --- | --- | --- | --- | --- |
| COc1ccc(NC(=O)/C(Cl)=C(/Cl)S(=O)Cc2ccccc2)cn1 (stereo not drawn) | 56.1% (active) | 87.8% (active) | 78.2% (active) | 94.5% (active) | 95.8% (active) | 100% (active) |
| COc1cc(-c2noc(C)c2-c2ccc(N(C)C)nc2)cc(OC)c1OC | 58.7% (active) | 53% (active) | 63.2% (active) | -0.05% |  |  |
| NC(=O)COc1ccc2c3c(c(=O)oc2c1)CCCCC3 | -1.98% | 40.5% | 41.6% | 0.54% |  |  |
| O=C(CCl)N1CCN(C(=O)C2COc3ccccc3O2)CC1 (stereo not drawn) | 18.7% | 57.3% (active) | 57.3% (active) | -13.5% |  |  |
| N#CC1=C(N)C(C#N)(C#N)[C@H](c2c(F)cccc2F)[C@H]2CC3(CC=C12)OCCO3 | 16.1% | 60.9% (active) | 54% (active) | 17.2% |  |  |
| Cc1ccc(C)c(NC(=O)CSc2nnc(-c3n[nH]c4ccccc34)o2)c1 | 10.3% | 58.9% (active) | 50.4% (active) | 5.08% |  |  |
| CCC(C)Nc1nc(-c2cccc(OC)c2O)nc2ccccc12 (stereo not drawn) | 30.8% (active) | 52.4% (active) | 46.3% (active) | -7% |  |  |
| O=C1C=C(c2ccccc2)OC2(CCCC2)O1 | 19.8% | 67.3% (active) | 61.2% (active) | -4.15% |  |  |
| COC(=O)c1ccc(NC(=O)CN2CCN(S(=O)(=O)c3cc(Cl)ccc3OC)CC2)cc1 | 9.56% | 60.3% (active) | 57.5% (active) | 7.76% |  |  |
